Compound activity (PubChem BioAssay)
This is a sample that favours compounds with a hit; in the whole collection about 8.1% have one here.
MITF inh: blocks MITF activity; TRPM1 promoter luciferase, luminescence, 24 h; inhibition, % (test concentration not listed); 0.28% of 37,000 active; in the data active means inhibition above about 85%; inconclusive means no clear call, values can overlap the other calls; inactive means below about 68%;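 further: human melanocyte line stably carrying TRPM1 promoter luciferase reporter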
Hedgehog inh: Sonic Hedgehog pathway inhibition. Shh-LIGHT2 Gli-luciferase reporter, 30 h. inhibition, % (no concentration beside the values). 2.1% of 22,000 active. AID 2313;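 active means mean inhibition across valid replicates above about 65%, limit read from the data; inconclusive means mean under the limit, yet half or more replicates past it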;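 further: pathway switched on by Shh-conditioned medium diluted 1 in 25 in low serum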
NOMO-1 viab: STK33 inhibitor candidate reducing NOMO-1 cell viability. NOMO-1 AML viability, CellTiter-Glo luminescence, 72 h. AID 2330. inhibition, % (concentration not given with the values). 7.5% of 37,000 active; in the data active means inhibition above about 80%; inconclusive means no clear call, values can overlap the other calls
* hit, by the source's call; ? = inconclusive; nt = no result given.

SMILES | MITF inh | Hedgehog inh | NOMO-1 viab
O=c1c(C=Nc2ccccc2)c(Nc2ccccc2)[nH]n1-c1ccccc1 | 25 | 17 | 102*
C[C@H]1CN([C@@H](C)CO)C(=O)c2cccc(NC(=O)Nc3ccccc3)c2O[C@@H]1CN(C)Cc1ccc(C(F)(F)F)cc1 | 41 | 5 | 104*
COc1ccc(S(=O)(=O)N(C)C[C@@H]2Oc3ccc(NC(=O)Nc4ccc(C(F)(F)F)cc4)cc3C(=O)N([C@H](C)CO)C[C@@H]2C)cc1 | 39 | nt | 105*
O=C(OCc1ccccc1[N+](=O)[O-])c1cccc(-c2nnc(-c3ccccc3)o2)c1 | 13 | nt | 4
C[C@H]1CN([C@@H](C)CO)C(=O)c2cc(NC(=O)Nc3ccc(F)cc3)ccc2O[C@H]1CN(C)Cc1ccc(Oc2ccccc2)cc1 | -2 | nt | 22
Cc1ccc2nc(-c3cccnc3)cc(C(=O)Nc3sc4c(c3C(N)=O)CCCCCC4)c2c1 | 39 | nt | ?
C[C@@H]1CN([C@H](C)CO)C(=O)Cc2cc(NS(=O)(=O)c3ccc(F)cc3)ccc2O[C@H]1CN(C)C(=O)Nc1ccc(C(F)(F)F)cc1 | -7 | nt | -1
CCSc1nccc(-c2ccc3c(c2)CCC(C)(C)O3)n1 | 46 | 78* | 9
C(=Nc1ccc2ccccc2c1)Nc1ccc2ccccc2c1 | -15 | 12 | 13
CCn1c(SCC(=O)Nc2cc(Cl)ccc2Cl)nnc1-c1ccccc1OC | 36 | nt | 56
COc1cc2oc(-c3ccc(O)c(O)c3)c(OC)c(=O)c2c(O)c1OC | nt | -24 | nt
CC1(C)CC[C@@]2(C(=O)O[C@@H]3O[C@H](CO)[C@@H](O)[C@H](O)[C@H]3O)C(C1)C1=CCC3[C@@]4(C)CC[C@@H](O[C@@H]5O[C@H](C(=O)O)[C@@H](O[C@@H]6OC[C@@H](O)[C@H](O)[C@H]6O)[C@H](O[C@@H]6OC[C@](O)(CO)[C@H]6O)[C@H]5O)C(C)(C)C4CC[C@@]3(C)[C@]1(C)C[C@H]2O (some centres undefined) | -1 | -4 | 5
COc1ccccc1NC(=O)CSc1nnc(-c2ccccc2)n1-c1cccc(C)c1 | 42 | nt | 24
C[C@@H]1CCCCO[C@@H](CN(C)C(=O)c2ccncc2)[C@@H](C)CN([C@H](C)CO)C(=O)c2cc(NS(=O)(=O)c3ccc(F)cc3)ccc2O1 | 3 | -2 | 1
Cc1ccc(S(=O)(=O)N2CCC(=O)c3ccccc32)cc1 | 32 | -11 | 110*
CCc1c(C)nc(Nc2nc(C)c3ccc(OC)cc3n2)[nH]c1=O | -49 | nt | 42
COC(=O)c1ccccc1NC(=O)c1ccc(NC(=O)COc2ccccc2C)cc1 | 20 | nt | ?
COc1ccccc1NC(=O)CSc1nc2ccc(NC(=O)c3ccccc3OC)cc2s1 | -7 | nt | 6
C[C@H]1CN([C@@H](C)CO)C(=O)c2cccc(NC(=O)Nc3ccc(C(F)(F)F)cc3)c2O[C@H]1CN(C)Cc1ccncc1 | -5 | -15 | -4
CC(C)(C)C1CCC2(CC1)C(C#N)C2(C#N)C(=O)c1ccccc1 (centres undefined) | 85* | ? | 125*
COc1ccc2[nH]cc(CCNC(=O)Nc3ccc(Cl)c(Cl)c3)c2c1 | 5 | nt | -10
CC1CCC2(C)C(C(=O)O)=CCCC2C1(C)CCC1=CC(O)OC1=O (centres undefined) | -6 | -3 | 4
COc1cc2c(cc1-c1coc3cc(O[C@@H]4O[C@H](CO)[C@@H](O)[C@H](O)[C@H]4O)ccc3c1=O)OCO2 | -2 | -6 | -2
O=S(=O)(c1ccccc1)c1nc(-c2ccccc2)oc1NCC1CCCO1 (centres undefined) | 5 | nt | -4
C[C@@H]1CN([C@@H](C)CO)C(=O)c2cc(NC(=O)Cc3ccccc3)ccc2O[C@@H]1CN(C)Cc1ccc(C(=O)Nc2ccccc2N)cc1 | 4 | nt | 109*
SMILES | MITF inh | Hedgehog inh | NOMO-1 viab
c1cc(-c2nc3ccccc3s2)nc(-c2nc3ccccc3s2)c1 | -8 | -46 | 15
Cc1ccc(Cl)cc1N(CC(=O)Nc1ccc(C(F)(F)F)cc1)S(C)(=O)=O | 69 | nt | 118*
C[C@@H]1CN([C@H](C)CO)C(=O)c2cccc(NC(=O)C3CCCCC3)c2O[C@@H]1CN(C)Cc1ccc(Cl)c(Cl)c1 | 6 | 31 | 53
O=C(CSc1nc2c(c(C(F)(F)F)n1)CCc1ccccc1-2)Nc1ccc(Cl)cc1 | 14 | nt | -11
O=C(NCCc1ccccc1)N1c2ccccc2Sc2ccccc21 | 43 | 92* | 52
C[C@@H]1CN([C@H](C)CO)C(=O)c2cc(NC(=O)c3ccncc3)ccc2O[C@H]1CN(C)Cc1ccc(C(=O)Nc2ccccc2N)cc1 | -10 | nt | ?
C=C1C(C2(C)C=CC(=O)C(C)(C)C2CC(=O)OC)CC[C@@]2(C)[C@H](c3ccoc3)OC(=O)C3OC132 (some centres undefined) | 66 | ? | 110*
C[C@@H]1CN([C@@H](C)CO)C(=O)c2cccc(NC(=O)Nc3ccc(C(F)(F)F)cc3)c2O[C@@H]1CN(C)CC1CC1 | -6 | 11 | 56
O=C(COc1ccc(C(=O)Nc2cc(Cl)ccc2Cl)cc1)Nc1cccc2ccccc12 | 15 | nt | 38
NC(=O)c1ccccc1NC(=O)COc1cccc2ccccc12 | -26 | nt | 15
C[C@H](CO)N1C[C@H](C)[C@H](CN(C)S(=O)(=O)c2ccc(F)cc2)Oc2c(NC(=O)Nc3ccc(F)cc3)cccc2C1=O | -15 | 101* | 30
Cc1ccc(NC(=O)Cn2nc(-c3cccc([N+](=O)[O-])c3)c3ccccc3c2=O)c(C)c1 | 43 | nt | 60
NCCOc1ccc(Cl)cc1 | -35 | ? | 111*
O=[N+]([O-])c1cccc(NC(=S)NCc2cn(-c3ccccc3)nc2-c2ccccc2)c1 | 76 | nt | 97*
Cc1ccc(S(=O)(=O)Nc2ccc3c(c2)CC(=O)N([C@@H](C)CO)C[C@H](C)[C@H](CN(C)CC2CCCCC2)O3)cc1 | 6 | nt | 102*
CC(C)NC(=O)N(C)C[C@H]1Oc2ccc(NC(=O)Nc3ccc(C(F)(F)F)cc3)cc2C(=O)N([C@H](C)CO)C[C@H]1C | -3 | -1 | 17
O=C(c1ccccc1)N(c1ccccc1)c1ccccc1 | 13 | 50 | 39
Cc1nc(-c2cc(C#N)c(SCCNS(=O)(=O)c3ccc(C(C)(C)C)cc3)nc2C)cs1 | 7 | 90* | 52
COC(=O)c1c(NC(=O)c2cc3ccccc3oc2=O)sc2c1C(C(=O)OC)CC2 (centres undefined) | -41 | nt | -26
Cc1ccc(S(=O)(=O)Nc2ccc3c(c2)C(=O)N([C@H](C)CO)C[C@H](C)[C@@H](CN(C)C(=O)Nc2ccc(C(F)(F)F)cc2)OCCCC[C@@H](C)O3)cc1 | 27 | 47 | 69
CC(=O)OCC1=CCCC2[C@@]1(C)CC[C@@H](C)[C@]2(C)CCC(C)CC(=O)O (some centres undefined) | 12 | 13 | -10
Cc1noc(C)c1S(=O)(=O)N(C)C[C@H]1Oc2ccc(NC(=O)C3CC3)cc2CC(=O)N([C@H](C)CO)C[C@H]1C | 2 | -13 | -19
C[C@@H]1CN([C@@H](C)CO)C(=O)c2cccc(NC(=O)Nc3ccccc3)c2O[C@@H]1CN(C)Cc1ccc2c(c1)OCO2 | -9 | -54 | 35
CCn1c(SCC(=O)N2c3ccccc3Sc3ccccc32)nnc1-c1cccc(Cl)c1 | 34 | nt | 24
Cc1ccc(-n2c(C)nnc2SCC(=O)Nc2cc(Cl)ccc2C)cc1 | 7 | nt | 17
SMILES | MITF inh | Hedgehog inh | NOMO-1 viab
CC(C)(C)c1cc(C(F)(F)F)c(C#N)c(SCC(=O)Nc2sc3c(c2C#N)CCCC3)n1 | 22 | nt | 97*
COc1ccccc1CNC(=O)c1cc(-c2ccccn2)nc2c(Cl)cccc12 | 47 | nt | 92*
CC(C)NC(=O)Nc1ccc2c(c1)C(=O)N([C@H](C)CO)C[C@H](C)[C@H](CN(C)Cc1ccc(Cl)c(Cl)c1)OCCCC[C@@H](C)O2 | 55 | 29 | 101*
O=C(CS(=O)c1ccccc1[N+](=O)[O-])Oc1ccc(Cl)cc1Cl (centres undefined) | 22 | nt | 69
C[C@@H]1CCCCO[C@@H](CN(C)Cc2ccc(Cl)c(Cl)c2)[C@@H](C)CN([C@H](C)CO)C(=O)c2cc(NS(=O)(=O)c3ccc(F)cc3)ccc2O1 | 20 | -48 | 99*
Cc1ccc(S(=O)(=O)Nc2ccc3c(c2)CC(=O)N([C@H](C)CO)C[C@@H](C)[C@@H](CN(C)CC2CCCCC2)O3)cc1 | 1 | -2 | 97*
CC[C@]12CCCN3CCc4c(n(c5ccccc45)[C@@](O)(C(=O)OC)C1)[C@@H]32 | 1 | 29 | -1
C[C@H]1CN([C@@H](C)CO)C(=O)c2cc(NS(=O)(=O)c3cccs3)ccc2O[C@H]1CN(C)Cc1ccc(C(=O)Nc2ccccc2N)cc1 | 18 | nt | 71
